Measured values from PubChem BioAssay (EPA / NIEHS).
Activity calls are given as the source filed them. Rule for the calls: active = hit-call score of the fitted dose curve at least 0.9, where 1 is the maximum; inactive = score below 0.9.

Each molecule was assayed against Cellular tumor antigen p53 (Homo sapiens) (UniProt P04637) (assay: ATG_p53_CIS: Attagene CIS-FACTORIAL HepG2 Assay for human p53 Transcription Factor (AID 2282994)). Settings: HepG2 p53 cis-element reporter, Attagene mRNA; actives raise or lower the signal.
Protocol: ATG_CIS is a cell-based, multiplexed-readout assay that uses HepG2, a human liver cell line, with measurements taken at 24 hours after chemical dosing in a 24-well plate.ATG_p53_CIS is one of 52 assay component(s) measured or calculated from the ATG_CIS assay. It is designed to make measurements of mRNA induction, a form of inducible reporter, as detected with fluorescence intensity signals by Reverse transcription polymerase chain reaction (RT-PCR) and Capillary electrophoresis technology.Data from the assay component ATG_p53_CIS was analyzed into 1 assay endpoint. This assay endpoint, ATG_p53_CIS, was analyzed with bidirectional fitting relative to DMSO as the negative control and baseline of activity. Using a type of inducible reporter, measures of mRNA for gain or loss-of-signal activity can be used to understand the reporter gene at the transcription factor-level as they relate to the gene TP53. Furthermore, this assay endpoint can be referred to as a primary readout, because this assay has produced multiple assay endpoints where this one serves a reporter gene function. To generalize the intended target to other relatable targets, this assay endpoint is annotated to the dna binding intended target family, where the subfamily is tumor suppressor.
Human liver HepG2 cells are transiently transfected with multiple reporter transcription units (MRTUs) in 6-well plates using FuGene 6 reagent (Roche; 3 ml FuGene/1 mg DNA). The MRTU constructs are regulated by a cis-regulating element (promoter). […] A major difference between the CIS and TRANS system is that in CIS activities of endogenous TFs are measured, whereas the TRANS assay evaluates changes in activities of exogenous, chimeric NR-Gal4 proteins. […] At the end of 24 hour incubation, total RNA was isolated using TriZol reagent (Invitrogen). The isolated RNA is then reverse-transcribed using oligo(dT) primer and Mo-MLV reverse transcriptase (Invitrogen) with DNAse I (Ambion) treatment for 30 min. The one-tenth of the produced cDNA was amplified by PCR using Taq DNA polymerase (Invitrogen) and two reporter sequence-specific primers. The PCR products were fluorescently labeled by primer extension with 6-arboxyfluorescein (6-FAM) 5'-labeled reporter sequence-specific primer (2 min at 95 C, 20 s at 68 C and 10 min at 72 C) and these products were digested with 5U of HpaI (New England Biolabs) for 2h at 37 C. The fragments were purified using Qiaquick PCR columns (Qiagen), analyzed on an ABI 3130xL genetic analyzer (Applied Biosystems) with peak positions identified by using a set of X-rhodamine (ROX)-labeled MapMarker1000 molecular weight standards (BioVentures). The raw capillary electrophoresis data was processed using Attagraph software (Attagene).

Sequence of Cellular tumor antigen p53 (Homo sapiens) (P04637 whole entry, looked up): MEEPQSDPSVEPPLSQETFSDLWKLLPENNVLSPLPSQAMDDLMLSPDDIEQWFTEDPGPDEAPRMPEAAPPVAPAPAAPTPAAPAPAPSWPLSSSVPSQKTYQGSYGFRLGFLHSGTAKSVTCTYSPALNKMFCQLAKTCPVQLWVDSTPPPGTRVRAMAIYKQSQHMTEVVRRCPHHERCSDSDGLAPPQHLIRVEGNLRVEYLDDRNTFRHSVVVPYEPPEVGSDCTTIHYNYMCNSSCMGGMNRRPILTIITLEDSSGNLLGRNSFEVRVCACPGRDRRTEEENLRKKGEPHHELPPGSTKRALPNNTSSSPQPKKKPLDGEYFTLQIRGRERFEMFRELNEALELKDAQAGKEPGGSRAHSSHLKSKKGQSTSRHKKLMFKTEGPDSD

SMILES | outcome | AC50
C=C(Cl)Cl | inactive | 
C=COCCCl | inactive | 
COCC(=O)N(c1c(C)cccc1C)N1CCOC1=O | inactive | 
CC1CCC(=O)O1 (stereo not given) | inactive | 
CCC(C)c1cc([N+](=O)[O-])cc([N+](=O)[O-])c1OC(=O)C=C(C)C (stereo not given) |  | 48.3 µM (active)
COC(=O)COc1ccc(Cl)cc1Cl | inactive | 
c1cc(OCC2CO2)ccc1Cc1ccc(OCC2CO2)cc1 (stereo not given) |  | 55.3 µM (active)
CCOC(=O)COc1ccc(Cl)cc1Cl | inactive | 
C=CCN(CC=C)C(=O)C(Cl)Cl | inactive | 
N#CCNCC#N | inactive | 
O=CNC(N1CCN(C(NC=O)C(Cl)(Cl)Cl)CC1)C(Cl)(Cl)Cl (stereo not given) |  | 148 µM (active)
COc1cc(OC)c(OC)cc1C=O | inactive | 
Cc1ccc(OP(=O)(Oc2ccc(C)cc2)Oc2ccc(C)cc2)cc1 (tested in a mixture with another compound) | inactive | 
CCOP(=O)(OCC)OCC | inactive | 
CC1OC(C)OC(C)O1 (stereo not given) | inactive | 
CC=Cc1ccc2c(c1)OCO2 | inactive | 
Nc1ccc([N+](=O)[O-])cc1N | inactive | 
ClCC(Cl)Cl | inactive | 
C=C(Cl)CCl | inactive | 
CC1CCCC1.[C-]#[O+].[C-]#[O+].[C-]#[O+].[Mn] | inactive | 

SMILES | outcome | AC50
c1ccc(P(c2ccccc2)c2ccccc2)cc1 | inactive | 
CC(C)CCCCCCCOP(=O)(Oc1ccccc1)Oc1ccccc1 | inactive | 
CC(O)CN(CC(C)O)CC(C)O (stereo not given) | inactive | 
CC(C)C(=O)Cl | inactive | 
C=Cc1cccc(CCl)c1 | inactive | 
O=[N+]([O-])C=Cc1ccccc1 |  | 20.2 µM (active)
CCOP(=O)(OCC)Oc1ccc([N+](=O)[O-])cc1 | inactive | 
CCC(Br)(CC)C(=O)NC(N)=O | inactive | 
C[N+](=O)[O-] | inactive | 
Nc1cc(Cl)cc(Cl)c1 | inactive | 
COc1cc(OC)nc(Oc2cccc(Oc3nc(OC)cc(OC)n3)c2C(=O)O)n1 | inactive | 
CN1C[C@H](C(=O)N[C@]2(C)O[C@@]3(O)[C@@H]4CCCN4C(=O)[C@H](Cc4ccccc4)N3C2=O)C=C2c3cccc4[nH]cc(c34)C[C@H]21 | inactive | 
CCCCCCCCCCCC#N | inactive | 
O=C1C=CC(=O)C=C1 | inactive | 
CSc1nc(N=[N+]=[N-])nc(NC(C)C)n1 | inactive | 
Oc1cc(Cl)ccc1Cl | inactive | 
CC(C)(C)C(O)C(Oc1ccc(-c2ccccc2)cc1)n1cncn1 (stereo not given) |  | 44 µM (active)
O=C1C(Cl)=C(Cl)C(=O)C(Cl)=C1Cl | inactive | 
C=CC(=O)OCC(CC)CCCC (stereo not given) | inactive | 
O=C(NCNC(=O)NC1C(=O)NC(=O)N1CO)NC1C(=O)NC(=O)N1CO (stereo not given) | inactive | 
